Bioassay records: PubChem BioAssay, National Center for Advancing Translational Sciences (NCATS)
Sm TGR block: blocks Schistosoma mansoni thioredoxin glutathione reductase | Potency, µM (titrated, usually from 114 µM), without a hit: at the highest dose activity change, negative = inhibition, usual class: inhibitors | hit rate 3% among 360,000 | Q962Y6 | purified TGR, DTNB reduction, TNB absorbance 405 nm; note: potency is the fitted concentration of half-maximal effect; % is set by controls: 0 for no effect and ±100 for the full control effect; nearly all actives have a fitted effect of over 60% in size
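TGR 20 nM + NADPH 100 uM (dispensed conc.), cpd preinc 15 min RT; start with NADPH (500 uM addition) then DTNB (15 mM addition). Kinetic TNB absorbance, 405 nm filter. Four-parameter Hill fit across titration.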
Pf growth 96h: P. falciparum growth inhibition at 96 hour, primary screen for plastid delayed-death inhibitors. AID 504834. P. falciparum luciferase reporter growth, 96 h. hit rate 6.9% among 320,000. Potency, µM (series often up to 28.7 µM), for inactives: top-dose activity change, negative = inhibition, actives largely listed as inhibitors; note: potency is the fitted concentration of half-maximal effect; % is set by controls: 0 for no effect and ±100 for the full control effect
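Plates of compound plus infected erythrocytes (2% hematocrit, 0.05% parasitemia final) incubate 96 hours, 37 C, 5% CO2. Detection reagent added; reduced luminescence from the parasites' luciferase reporter flags inhibition.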
SARS PLpro yeast: blocks SARS-CoV papain-like protease in a yeast assay | S. cerevisiae expressing SARS-CoV PLpro, growth rescue | Potency, µM (titrated, usually from 32.9 µM), for inactives: at the highest dose activity, positive = growth rescue, most hits filed as activators | hit rate 0.19% among 330,000; calls by dose curve; note: potency is the fitted concentration of half-maximal effect; 0% is about no effect; nearly all actives have a fitted effect of over 55% in size
HCV inh: inhibitors of hepatitis C virus infection. AID 651820. Potency, µM (doses to about 41.8 µM), without a hit: at the highest dose activity change, negative = inhibition, usual class: inhibitors. hit rate 3.4% among 340,000. Huh7.5.1 HCVcc-Cre infection, luciferase reporter, 44 h; note: potency is the fitted concentration of half-maximal effect; % is set by controls: 0 for no effect and ±100 for the full control effect
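Cells (1,000/well) were plated 4 h before compound, then infected with HCVcc-Cre virus (~0.5 moi). After 44 h further culture, infection was read as luciferase luminescence following a 15 min substrate incubation at room temperature.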
Pf growth 48h: P. falciparum growth inhibition at 48 hours (one generation); hit rate 5.9% among 310,000; Potency, µM (top dose mostly 28.7 µM), for inactives: top-dose activity change, negative = inhibition, usual class: inhibitors; P. falciparum luciferase growth in erythrocytes, 48 h; note: potency is the fitted concentration of half-maximal effect; % is set by controls: 0 for no effect and ±100 for the full control effect
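Parasite viability was followed by luminescence of a genomically integrated firefly luciferase. Cultures held 0.1% parasitemia at 2% hematocrit (final), incubated under 5% CO2 at 37 C.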
HCMV inh: human cytomegalovirus inhibition; HFF cells, HCMV-luciferase reporter, 72 h; active compounds read low; activity change, negative = inhibition, % at 57.5 µM; hit rate 4.5% among 410,000; AID 1259415; in the data active = activity change below about -60%; inconclusive = no clear call, values can overlap the other calls; inactive = above about -39%; note: % is set by controls: 0 for no effect and ±100 for the full control effect
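After 16 h attachment at 37C, HFF cells received test compound and HCMV-luciferase (1 PFU/cell); reporter luminescence read 72 h later, data normalized against buffer-only and known inhibitor Salinomycin.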
* marks the source's active call; other numbers are inactive results; ? = inconclusive; / = not tested or not shown; [ ] = another dose, or the depositor's remark. Shown are actives, neighbours in structure and some others; about 15% of the full set was active somewhere. Unless noted, calls come from the whole dose curve; as a rule, active = well fitted curve in the direction sought with a large enough effect; inconclusive = small, poorly fitted or top-dose-only effect, or another doubt; inactive = no such curve, though single readings can be large; an effect the other way counts as inactive or inconclusive.

SMILES | Sm TGR block | Pf growth 96h | SARS PLpro yeast | HCV inh | Pf growth 48h | HCMV inh
Cn1c(-c2ccccc2)cnc1SCC(=O)NCc1ccco1 | 39.8µM* | / | 0.7% | -4.6% | -4.7% | -29.8
O=[N+]([O-])C(=C1Nc2ccccc2N1)C(Cl)=C(Cl)Cl | 3.16µM* | 30.1% | -1.3% | -9.1% | 14.4% | 31.0
Cc1cc(NC(=O)c2cc(-c3ccccn3)nc3c(Cl)cccc23)no1 | 4.1% | 2.08µM* | 2.3% | 7.1% | -3.8% | 35.9
Cc1ccc[n+](C(C)C(=O)c2ccc(-c3ccccc3)cc2)c1 (stereo unspecified) | 0.0% | ? | -26.4% | -22.5% | ? | -97.5*
COc1ccc(N=NC2=C(O)CC(C)(C)CC2=O)c(OC)c1 | -18.7% | -12.4% | -0.4% | -10.1% | -12.1% | -3.1
CC1CCCN(CCC(=O)c2ccc(Br)cc2)C1 (stereo unspecified) | 0.0% | 0.0% | -12.8% | 8.1% | -13.0% | 37.9
C[C@H]1C=C(C(=O)NCc2ccccc2)O[C@@H](OCc2ccc(CO)cc2)C1 | -12.9% | ? | -2.1% | ? | -1.0% | -22.4
O=[N+]([O-])c1ccccc1S(=O)(=O)N1CCN(Cc2ccc3c(c2)OCO3)CC1 | 8.9% | -9.3% | 1.0% | 13.0% | 12.5% | -30.9
CCN1CCOC(=O)C1CC(=O)Nc1ccccc1C(F)(F)F (stereo unspecified) | 10µM* | / | / | / | / | 6.9
CCOC(=O)Cc1csc(NC(=O)Cn2cnc3c2c(=O)n(C)c(=O)n3C)n1 | -9.3% | 54.1% | -1.9% | 1.3% | 29.7% | 15.0
COc1ccc(OC)c(NC(=O)CSc2nc3ccccc3c(=O)n2CC2CCCO2)c1 (stereo unspecified) | 4.3% | ? | -8.4% | ? | ? | -29.6
COc1ccc2c(C)cc(=O)oc2c1 | / | / | / | -29.6% | / | -101.9*
CN(C)NC(=O)c1ccsc1NC(=O)c1ccc(S(=O)(=O)N2CCCC2)cc1 | -12.3% | 5.22µM* | -2.7% | 21.8% | 11.7µM* | -33.4
O=C(O)CCCN1C(=O)/C(=C\c2ccc(-c3nc4ccccc4s3)o2)SC1=S | 35.5µM* | ? | -0.3% | -12.7% | ? | ?
CCN1CCCC1CNCc1cccc(OC)c1OCc1ccccc1 (stereo unspecified) | -2.5% | 11.7µM* | 17.7% | 12.5% | -26.4% | -33.5
Cc1ccc(NC(=O)CSC2=C(C#N)C(c3ccc4c(c3)OCO4)C3=C(CCCC3=O)N2)c(C)c1 (stereo unspecified) | -25.2% | 6.0% | 6.3% | -23.1% | ? | -64.6*
Cc1cc(NC(=O)c2ccc(OCC3CCCO3)cc2)ccc1Br (stereo unspecified) | / | / | / | / | / | -80.6*
N/C(=N\OC(=O)c1ccc(Cl)cc1)c1ccc(Cl)cc1 | 0.7% | 2.62µM* | -94.2% | 0.0% | ? | 34.5
Cc1ccc(-n2nc3ccc(N)cc3n2)cc1Cl | -16.6% | 4.15µM* | -1.5% | -21.2% | 89.2% | 102.7
CN1CCN(c2ccccc2NC(=O)c2sc3ccccc3c2Cl)CC1 | 5.5% | 82.3% | -0.3% | 12.6µM* | ? | 40.7
O=C(NCC(F)(F)F)Nc1cccnc1 | -21.4% | 14.7µM* | -13.8% | 2.0% | -19.1% | -3.6
COC(=O)[C@]1(C)N[C@H](c2ccc(SC3CCCCC3)c(OC)c2)[C@@H]2C(=O)N(C)C(=O)[C@@H]21 | -12.3% | ? | 3.2% | 25.8% | ? | 5.0
CC1CCC(C(C)C)C(OCC(O)CNC(C)c2ccccc2)C1 (stereo unspecified) | -1.3% | ? | -0.8% | ? | ? | -98.5*
CC(=C\C(=O)O)/C(=C/c1ccccc1)C(=O)O | 12.8% | 154.4% | -8.6% | 3.7% | -15.2% | -3.4
CCCNC(=O)[C@@H]1CCCN1C(=O)[C@@H]1Cc2ccccc2CN1 | 0.1% | 19.4% | 0.2% | 9.3% | 0.5%[0.00184 µM] | 12.8
SMILES | Sm TGR block | Pf growth 96h | SARS PLpro yeast | HCV inh | Pf growth 48h | HCMV inh
O=C1Cc2ccccc2Sc2ccccc21 | 7.8% | 41.5% | -3.0% | -0.5% | 49.7% | -28.9
COc1ccc(OC)c(CNC(=O)c2ccc(C)c(NC(=O)c3nsc4ccccc34)c2)c1 | 4.5% | / | / | / | / | 36.8
Cc1cc(C(=O)Nc2c(C)n(C)n(-c3ccccc3)c2=O)on1 | 0.2% | 4.65µM* | -11.8% | 12.5% | / | -3.3
C/C(CCc1ccccc1)=N\NC(=O)COc1ccccc1C | 6.4% | 50.0% | -0.5% | ? | 20.3% | 26.3
CC(c1ccccc1)n1cnc2ccccc21 (stereo unspecified) | 1.5% | 32.0% | -0.4% | 1.7% | -18.0% | -7.2
O=C(NN=C1CCCCCC1)NC1CCCCC1 | ? | ? | 11.1% | 10.4% | 0.9% | 4.1
COCCn1c(SCC(=O)Nc2ccccc2OC)nc2c([nH]c3ccccc32)c1=O | 7.3% | 9.28µM* | 2.4% | -22.8% | ? | 22.5
O=C(CC1C(=O)NCCN1Cc1ccc(F)c(F)c1)NCCn1cccn1 (stereo unspecified) | 44.7µM* | ? | 0.3% | -6.6% | 0.0% | -8.4
CC(=O)Nc1ccc(C(=O)OCC(=O)N2CCN(C(=O)c3ccco3)CC2)cc1 | 2.6% | 0.8% | -0.2% | 4.2% | 40.0% | 2.0
COc1cccc(N2CCN(C(=O)c3cnn(-c4ccccc4Cl)c3C3CCN(C(=O)OC(C)(C)C)CC3)CC2)c1 | -3.4% | / | / | / | / | 9.2
CC(C)c1ccc(CN(C(=O)C2COc3ccccc3O2)C2CCS(=O)(=O)C2)cc1 (stereo unspecified) | 0.7% | ? | -20.8% | 19.5% | ? | -93.7*
COc1cccc(C(=O)OCC(=O)N2CCc3ccccc3C2)c1OC | / | / | -5.8% | ? | / | -7.8
C#CCNC(=O)C1=C[C@@H](c2cn(C(C)=O)c3ccccc23)C[C@@H](OCc2ccc(CO)cc2)O1 | ? | 6.57µM* | -1.3% | -17.8% | 8.28µM* | -11.2
Cn1c(CCCNC(=O)c2ccco2)nc2ccccc21 | / | / | / | 19.4% | / | 94.3
CCOC(=O)C1CCN(C(=O)CN(c2ccc(OC)cc2)S(=O)(=O)c2c(C)nn(C)c2C)CC1 | 0.0% | 7.38µM* | -0.5% | 21.5% | / | 77.6
O=C(CCNS(=O)(=O)c1ccccc1Cl)N1CCN(c2ccccn2)CC1 | -3.7% | -19.7% | 5.1% | ? | -2.7% | 7.1
CCc1ccc(C(=O)COC(=O)c2cccnc2Cl)cc1 | 1.5% | 46.7% | -1.3% | 0.5% | 38.8% | -20.9
O=C(N/N=C/c1ccco1)c1cccc(N2CCCC2=O)c1 | -19.7% | 61.6% | -7.0% | 17.7% | 85.0% | 59.1
Cc1ccc(-c2cc(C(=O)N(C)Cc3cnn(C)c3C)c3cc(Br)ccc3n2)cc1 | -6.2% | ? | -25.0% | ? | 9.28µM* | 5.7
CCNC(=O)NC(=O)C(C)OC(=O)c1c(C)nn(Cc2ccccc2)c1Cl (stereo unspecified) | -1.1% | ? | 4.3% | 12.2% | 13.1µM* | 1.5
CC(CCc1ccc(O)cc1)NCCc1ccc(O)c(O)c1 (stereo unspecified) | / | 1.51µM* | / | ? | ? | -13.6
